Only a sample is shown. The true hit rate is not given.
B1: il2ra_site1_2b5i_sap_15_mot_1dae16775e8f4074d71d019417416b97_0001_af2_000000275_0001_1_12_H_._HHH_b2_07869_0001_0000400013_0000001_1_0001_af2pred_0001_af2pred_1 (protein)
chain: SSSSTDVAREVFRLLEEADRLARNGNPEEAEKLLREAEELAEENGNRALLKFVRAALRALSSSSS
B2: il2ra_site1_2b5i_sap_9_mot_HHH_b2_07540_af2_000000089_0001_1_16_H_._HHH_b1_01333_af2_0001_0000100003_0000001_0_0001_af2pred_0001_af2pred (protein)
chain: SSSSSSEELLELLREADELFKNGNPEEAEKVLERAEELAERNGTKSMLRSVRSMLELLRESSSSS
B3: il2ra_site1_3nfp_sap_6_mot_HHH_b2_06502_000000163_0001_42_55_H_._HEEHE_0113_0001_0000200018_0000001_0_0001 (protein)
chain: SSSSSNDEAWRLLREAYEEFKKAKSREEMRELLEEAERLARELGDERLLRDIEKWLEQMKSSSSS
B4: il2ra_site2_2erj_sap_24_mot_HHH_b1_07975_000000000_0001_41_57_H_._HHH_b1_08466_af2_0001_0000800020_0000001_0_0001_af2pred_0001_af2pred (protein)
chain: SSSSSEEEEELKEFIEELVREFGLSEEVQKELEEIARFALEQGIDEEDIKKWLKLFAEETSSSSS
B5: il2ra_site2_3nfp_normal_mot_HHH_b1_01086_af2_000000264_0001_39_53_H_._a6da1dbab15e72488587f943ddaf1f3f_0001_1_af2_0001_0000500054_0000001_0 (protein)
chain: DREELLERIVREKDPRVEELLEEIKEAKERNDEELLEKLAKRLALIAFELGDPEVFALAADLQSI
B6: il2ra_site2_3nfp_normal_mot_HHH_b1_08498_000000146_0001_21_37_H_._HHH_b1_08008_0001_0000100001_0000001_0 (protein)
chain: SSSSDEEHLEAATRLIRAAAWALNDPELERRAEELLEEIKEHGDPELKQELAELTHEAFELSSSS
B7: il2ra_site2_2erj_normal_mot_HHH_b1_05749_af2_000000086_0001_23_39_H_._HHH_b2_01918_0001_0000200007_0000001_0 (protein)
chain: SSSSDELEEEVEELLEEVRRAYEEGDLEEAYRLAVRVFALAAENNDPELQRAVTRLLEELSSSSS
B8: il2ra_site1_3nfp_sap_17_mot_0eddeacbb14b769e73e254714f31e2f9_0001_af2_000000052_0001_37_51_H_._7093d3a5e4329be201a559e39cb9bd18_0001_0001_0000800048_0000001_0_0 … (protein)
chain: SSSDEAKELAEEAIEELERLIKEGDVRAVAETIRRIAKELLELNDPEALELLQREVRKLLRSSSS
B9: il2ra_site1_2b5i_sap_17_mot_2cbe48e66a1f39b3fed734b245ab0a04_0001_000000015_0001_17_31_H_._HHH_b1_01921_0001_0000600034_0000001_0_0001_af2pred_dldesign_0_af2pre … (protein)
chain: SSSSSDVKEVLELFEEANKLFQAGKPEEAKEVLEKALEKAKALGAEAHIRIIESALEQLESSSSS
B10: il2ra_site1_3nfp_sap_12_mot_HHH_b1_07180_af2_000000260_0001_1_19_H_._HHH_b2_06317_af2_0001_0000500010_0000001_0_0001_af2pred_0001_af2pred_1 (protein)
chain: SDEELIKKLVRIAVEQNSPRLLRKILRDFERYTGDPEEAERILEELIEEVLGDPEEARRLVEEAK
B11: il2ra_site1_1z92_normal_mot_c9a8daa1dfea21d1414aecde54be4f54_0001_1_af2_000000024_0001_32_46_H_._0e4f66a3c4b070984708d3e1d5382b02_0001_1_af2_0001_0000100008_000 … (protein)
chain: NVAERLFEQAEELGVPPRAVVLALVSAVHAEDPRLREEAEELLERVRRGELPPEEAVRLLAELLE
B12: il2ra_site1_3nfp_sap_9_mot_HHH_b1_03716_af2_000000235_0001_20_37_H_._HHH_b1_05438_0001_0000400011_0000001_0_0001_af2pred_0001_af2pred_1 (protein)
chain: SSSSTELKELLKIVQRLFEEFNLSEEQAQELLQLAEELAKEGVSLEEIEELLRELAERLSSSSSS
B13: il2ra_site2_3nfp_sap_18_mot_11405e7faed88c9d08fdae67291e590b_0001_1_000000110_0001_14_30_H_._HHH_b2_00163_af2_0001_0000300012_0000001_0_0001 (protein)
chain: SSSSDKHERYLRAALELIERAIREGDHEIARRMLETVKSAAEDNNDEEIEELVEELEELLRSSSS
B14: il2ra_site2_2erj_normal_mot_HHH_b1_03609_af2_000000077_0001_42_55_H_._HHH_b2_01692_0001_0000500006_0000001_0 (protein)
chain: SSSSSEVEEEVREILEEAKHIEDPEEREKVLSKAAELAFENNDFEAWSLVSEVFRELAESSSSSS
B15: il2ra_site2_2erj_normal_mot_6bd1339e93f6fdda22195c76da45ec5d_0001_000000136_0001_37_51_H_._HHH_b2_06260_0001_0000100003_0000001_0_af2pred_0001_af2pred (protein)
chain: SSSSSEDEERVEELLEQAEEAAKRDPEKALHLLFEAMEIALKSDNEELLKLVLEVSHRIAESSSS
B16: il2ra_site2_2erj_normal_mot_HHH_b1_05749_af2_000000010_0001_23_39_H_._HHH_b1_07967_0001_0001100051_0000001_1 (protein)
chain: SSSSDWLEELYRLAVELLRLSSRRDEEEFERVYREIERLVEEFNNESAREILEHIRRLFEGSSSS
B17: il2ra_site1_2b5i_normal_mot_2cbe48e66a1f39b3fed734b245ab0a04_0001_000000015_0001_17_31_H_._HHH_b2_00019_0001_0000500012_0000001_0_af2pred_dldesign_0_af2pred (protein)
chain: SSSSSSDAEAEVERLLEEARKVNPEEAEKLLFKALVVAWAAKDPALVARVEAEAKRLLSSSSSSS
B18: il2ra_site2_3nfp_sap_25_mot_HHH_b2_07498_000000293_0001_1_14_H_._HHH_b1_01574_0001_0000100004_0000001_0_0001_af2pred_0001_1_af2pred_swapped (protein)
chain: SSSSSDEELLEEAKRLLEEGNLEEAFRVLAEAASEAIELGDEELAHEIAALAIEVAEKLGSSSSS

These binders were tested against il2ra, P01589 (assay: yeast display titration).
Sequence of il2ra, P01589 (P01589 whole entry): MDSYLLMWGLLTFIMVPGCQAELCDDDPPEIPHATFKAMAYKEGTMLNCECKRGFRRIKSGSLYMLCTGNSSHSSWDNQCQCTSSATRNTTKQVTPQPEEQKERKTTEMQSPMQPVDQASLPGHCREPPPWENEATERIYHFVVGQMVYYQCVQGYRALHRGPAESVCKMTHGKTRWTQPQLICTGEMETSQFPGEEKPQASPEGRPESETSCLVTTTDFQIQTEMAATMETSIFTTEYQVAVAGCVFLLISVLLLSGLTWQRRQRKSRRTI

Apparent Kd, inactive:
B1 no binding seen
B2 no binding seen
B3 no binding seen
B4 no binding seen
B5 no binding seen
B6 no binding seen
B7 no binding seen
B8 no binding seen
B9 no binding seen
B10 no binding seen
B11 no binding seen
B12 no binding seen
B13 no binding seen
B14 no binding seen
B15 no binding seen
B16 no binding seen
B17 no binding seen
B18 no binding seen

Source: PMC10163288
